# Experimental data from PMC8384837, “Expanding the binding specificity for RNA recognition by a PUF domain”.
# Positions count from the first letter of the chain named.
# Legend:
# Assay in all cases: yeast three-hybrid, YBZ-1, SC-Leu-His + 0.5 mM 3-AT, 4 days
# Conditions in all cases: tags: N-Gal4 AD-HA kept; label: inside an RPR1-promoter hybrid RNA with tandem MS2 sites; ssRNA
# [1] = biological target: PUM1 PUF domain R3-PFV (Homo sapiens, UniProt Q14671 828-1176, C935P;R936F;Q939V)
# How it was run: (§1)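 Sequencing with Illumina followed PCR amplification of the repeat regions from transformants grown four days on SC-Leu (input) or SC-Leu-His + 0.5 mM 3-AT (selection). The transformants were strain YBZ-1 with a LexA–MS2 coat fusion and a HIS3 reporter, carrying Pumilio-1 PUF domain libraries and matching RNA elements. The interaction score is the log change in variant frequency from input to selection, computed in log2 with a pseudocount of 1 for absent variants.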
# [2] = biological target: PUM1 PUF domain R3-SRF (Homo sapiens, UniProt Q14671 828-1176, C935S;Q939F)
# How it was run: as §1
# [3] = biological target: PUM1 PUF domain R3-FYS (Homo sapiens, UniProt Q14671 828-1176, C935F;R936Y;Q939S)
# How it was run: as §1
# [4] = biological target: PUM1 PUF domain R4-VPC (Homo sapiens, UniProt Q14671 828-1176, N971V;H972P;Q975C)
# How it was run: as §1
# [5] = biological target: PUM1 PUF domain R2-NWP (Homo sapiens, UniProt Q14671 828-1176, Y900W;Q903P)
# How it was run: as §1
# [6] = biological target: PUM1 PUF domain R8-KFY (Homo sapiens, UniProt Q14671 828-1176, N1122K;Y1123F;Q1126Y)
# How it was run: as §1
# [7] = biological target: PUM1 PUF domain R4-WSH (Homo sapiens, UniProt Q14671 828-1176, N971W;H972S;Q975H)
# How it was run: as §1
# [8] = biological target: T1, PUM1 PUF domain R6-IFQ (Homo sapiens, UniProt Q14671 828-1176, N1043I;Y1044F)
# T1 sequence: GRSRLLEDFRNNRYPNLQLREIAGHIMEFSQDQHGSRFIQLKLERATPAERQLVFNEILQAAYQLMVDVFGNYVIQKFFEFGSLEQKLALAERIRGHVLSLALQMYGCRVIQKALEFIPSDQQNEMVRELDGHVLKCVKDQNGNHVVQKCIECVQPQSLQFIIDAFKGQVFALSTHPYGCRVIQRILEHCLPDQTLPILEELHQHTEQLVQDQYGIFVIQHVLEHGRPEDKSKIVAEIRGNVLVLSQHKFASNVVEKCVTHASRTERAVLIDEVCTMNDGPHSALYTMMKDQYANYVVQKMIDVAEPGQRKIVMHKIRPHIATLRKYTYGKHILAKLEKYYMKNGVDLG
# How it was run: as §1
# [9] = biological target: PUM1 PUF domain R8-MHK (Homo sapiens, UniProt Q14671 828-1176, N1122M;Y1123H;Q1126K)
# How it was run: as §1
# [10] = biological target: PUM1 PUF domain R2-RVT (Homo sapiens, UniProt Q14671 828-1176, N899R;Y900V;Q903T)
# How it was run: as §1
# [11] = biological target: PUM1 PUF domain R5-KRK (Homo sapiens, UniProt Q14671 828-1176, C1007K;Q1011K)
# How it was run: as §1
# [12] = biological target: PUM1 PUF domain R5-KVE (Homo sapiens, UniProt Q14671 828-1176, C1007K;R1008V;Q1011E)
# How it was run: as §1
# [13] = biological target: PUM1 PUF domain R5-RST (Homo sapiens, UniProt Q14671 828-1176, C1007R;R1008S;Q1011T)
# How it was run: as §1
# [14] = biological target: PUM1 PUF domain R7-ISG (Homo sapiens, UniProt Q14671 828-1176, S1079I;N1080S;E1083G)
# How it was run: as §1
# [15] = biological target: PUM1 PUF domain R7-RAR (Homo sapiens, UniProt Q14671 828-1176, S1079R;N1080A;E1083R)
# How it was run: as §1
# [16] = biological target: PUM1 PUF domain R5-DWW (Homo sapiens, UniProt Q14671 828-1176, C1007D;R1008W;Q1011W)
# How it was run: as §1
# [17] = biological target: PUM1 PUF domain R4-WGM (Homo sapiens, UniProt Q14671 828-1176, N971W;H972G;Q975M)
# How it was run: as §1
# [18] = biological target: T2, PUM1 PUF domain R6-NWV (Homo sapiens, UniProt Q14671 828-1176, Y1044W;Q1047V)
# T2 sequence: T1 sequence with I216N, F217W, Q220V
# How it was run: as §1
# [19] = biological target: PUM1 PUF domain R1-TRR (Homo sapiens, UniProt Q14671 828-1176, S863T;Q867R)
# How it was run: as §1
sequence,measurement,setting,value
GGCUAGAACUAGUGGAUCCCCCGGCGCCCGGCGGCUCGAGCCCGGGUAAGUGUAAAUAGUCUGCAUGCCGCCGGGCGCCAUGCCUGCAGGUCGACUCUAGAAAACAUG,binding signal,[1],3.44 log2 enrichment (interaction score)
same,binding signal,[2],2.58 log2 enrichment (interaction score)
same,binding signal,[3],3.03 log2 enrichment (interaction score)
same,binding signal,[4],2.65 log2 enrichment (interaction score)
same,binding signal,[5],4.83 log2 enrichment (interaction score)
same,binding signal,[6],2.5 log2 enrichment (interaction score)
same,binding signal,[7],1.11 log2 enrichment (interaction score)
same,binding signal,[8],3.62 log2 enrichment (interaction score)
same,binding signal,[9],2.63 log2 enrichment (interaction score)
GGCUAGAACUAGUGGAUCCCCCGGCGCCCGGCGGCUCGAGCCCGGGUAAGUGUAAUUAGUCUGCAUGCCGCCGGGCGCCAUGCCUGCAGGUCGACUCUAGAAAACAUG,binding signal,[1],2.52 log2 enrichment (interaction score)
GGCUAGAACUAGUGGAUCCCCCGGCGCCCGGCGGCUCGAGCCCGGGUAAGUGUAAAGAGUCUGCAUGCCGCCGGGCGCCAUGCCUGCAGGUCGACUCUAGAAAACAUG,binding signal,[10],2.17 log2 enrichment (interaction score)
GGCUAGAACUAGUGGAUCCCCCGGCGCCCGGCGGCUCGAGCCCGGGUAAGUGUUAAUAGUCUGCAUGCCGCCGGGCGCCAUGCCUGCAGGUCGACUCUAGAAAACAUG,binding signal,[11],2.98 log2 enrichment (interaction score)
GGCUAGAACUAGUGGAUCCCCCGGCGCCCGGCGGCUCGAGCCCGGGUAAGUGUCAAUAGUCUGCAUGCCGCCGGGCGCCAUGCCUGCAGGUCGACUCUAGAAAACAUG,binding signal,[11],3.89 log2 enrichment (interaction score)
same,binding signal,[12],2.24 log2 enrichment (interaction score)
same,binding signal,[13],2.91 log2 enrichment (interaction score)
GGCUAGAACUAGUGGAUCCCCCGGCGCCCGGCGGCUCGAGCCCGGGUAAGUGUACAUAGUCUGCAUGCCGCCGGGCGCCAUGCCUGCAGGUCGACUCUAGAAAACAUG,binding signal,[4],3.7 log2 enrichment (interaction score)
GGCUAGAACUAGUGGAUCCCCCGGCGCCCGGCGGCUCGAGCCCGGGUAAGUUUAAAUAGUCUGCAUGCCGCCGGGCGCCAUGCCUGCAGGUCGACUCUAGAAAACAUG,binding signal,[14],5.55 log2 enrichment (interaction score)
same,binding signal,[15],4.56 log2 enrichment (interaction score)
GGCUAGAACUAGUGGAUCCCCCGGCGCCCGGCGGCUCGAGCCCGGGUAAGCGUAAAUAGUCUGCAUGCCGCCGGGCGCCAUGCCUGCAGGUCGACUCUAGAAAACAUG,binding signal,[6],2.74 log2 enrichment (interaction score)
GGCUAGAACUAGUGGAUCCCCCGGCGCCCGGCGGCUCGAGCCCGGGUAAGUGUGAAUAGUCUGCAUGCCGCCGGGCGCCAUGCCUGCAGGUCGACUCUAGAAAACAUG,binding signal,[16],5.08 log2 enrichment (interaction score)
GGCUAGAACUAGUGGAUCCCCCGGCGCCCGGCGGCUCGAGCCCGGGUAAGUGUAUAUAGUCUGCAUGCCGCCGGGCGCCAUGCCUGCAGGUCGACUCUAGAAAACAUG,binding signal,[17],2.85 log2 enrichment (interaction score)
same,binding signal,[7],4.36 log2 enrichment (interaction score)
GGCUAGAACUAGUGGAUCCCCCGGCGCCCGGCGGCUCGAGCCCGGGUAAGUGAAAAUAGUCUGCAUGCCGCCGGGCGCCAUGCCUGCAGGUCGACUCUAGAAAACAUG,binding signal,[18],3.35 log2 enrichment (interaction score)
GGCUAGAACUAGUGGAUCCCCCGGCGCCCGGCGGCUCGAGCCCGGGUAAGUCUAAAUAGUCUGCAUGCCGCCGGGCGCCAUGCCUGCAGGUCGACUCUAGAAAACAUG,binding signal,[15],1.83 log2 enrichment (interaction score)
GGCUAGAACUAGUGGAUCCCCCGGCGCCCGGCGGCUCGAGCCCGGGUAAGUGUAAAUCGUCUGCAUGCCGCCGGGCGCCAUGCCUGCAGGUCGACUCUAGAAAACAUG,binding signal,[19],4.23 log2 enrichment (interaction score)
GGCUAGAACUAGUGGAUCCCCCGGCGCCCGGCGGCUCGAGCCCGGGUAAGUGUAAAUUGUCUGCAUGCCGCCGGGCGCCAUGCCUGCAGGUCGACUCUAGAAAACAUG,binding signal,[19],3.12 log2 enrichment (interaction score)
